Reference: PubChem BioAssay (NCATS)
“And” between values parts separate entries of the source, which are not always exact repeats. Equal entries are not always repeated. Records with an inconclusive call do not appear. Unmarked numbers belong to inactive results. The source made the active and inactive calls. Unless noted, the call rests on the fitted dose curve.
Potency means the concentration at half of the fitted maximal effect.

Assay: Cell Viability - BJ (AID 421);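 further: cells exposed to compound for 40 hours at 37 °C before readout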
Conditions: BJ fibroblast viability, qHTS
Summary of the method: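 Cytotoxicity in human BJ foreskin fibroblasts is scored as loss of cellular ATP after a 40-hour exposure, measured by luciferase luminescence. Controls are DMSO and 100 uM tamoxifen.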
In the case of O=Cc1ccco1, the Potency is reported as > 92 µM. For O=C(O)C(Cl)(Cl)Cl, the Potency was > 92 µM. With CCCCCl the Potency was > 92 µM. In the case of [O]=[Cr](=[O])([OH])[O][Cr](=[O])(=[O])[OH], the Potency is reported as 19.5 µM (active) and 13.4 µM (active) and 4.66 µM (active). With S=C=S the Potency was > 92 µM. In the case of CCOC(=O)c1ccccc1C(=O)OCC, the Potency is reported as > 92 µM. For O=C1CCO1, the Potency was > 92 µM. For O=[N+]([O-])c1ccccc1, the Potency was > 92 µM. For CC(C)CCON=O, the Potency was > 92 µM. With Clc1ccccc1Cl the Potency was > 92 µM. For C[C@H]1CC[C@@H]2[C@@H](C)[C@H]3[C@H](C[C@H]4[C@@H]5CC=C6CC(O[C@@H]7O[C@H](CO)[C@H](O)[C@H](O[C@@H]8O[C@H](CO)[C@@H](O)[C@H](O)[C@H]8O)[C@H]7O[C@H]7O[C@@H](C)[C@H](O)[C@@H](O)[C@H]7O)CC[C@]6(C)[C@H]5CC[C@]34C)N2C1 (stereo not given in full), the Potency was 35 µM (active). For Oc1cc(Cl)c(Cl)cc1Cl, the Potency was > 92 µM. With COc1ccc2c(c1OC)C(=O)OC2C1c2cc3c(cc2CCN1C)OCO3 (stereo not given) the Potency was > 92 µM. With [Cl-].[Cl-].[Hg+2] the Potency was 29.4 µM (active). In the case of O=CC=O, the Potency is reported as > 92 µM. In the case of ClC(Cl)(Cl)Cl, the Potency is reported as > 92 µM. For C[C@]12CCC(=O)C[C@@H]1CC[C@@H]1[C@@H]2CC[C@]2(C)[C@@H](O)CC[C@@H]12, the Potency was > 92 µM. With C=CCN=C=S the Potency was > 92 µM. In the case of [O]=[Cd], the Potency is reported as > 92 µM. For O=[N+]([O-])c1ccc(F)c([N+](=O)[O-])c1, the Potency was 59.9 µM (active). For C[C@H]1CCC[C@H](O)CCCCCc2cc(O)cc(O)c2C(=O)O1, the Potency was > 92 µM. With COC1=CC(=O)O[C@@H](/C=C/c2ccccc2)C1 the Potency was > 92 µM. In the case of CCCCCCCCOC(=O)c1ccccc1C(=O)OCCCCCCCC, the Potency is reported as > 92 µM. For O=C/C=C/c1ccccc1, the Potency was > 92 µM. In the case of ClCC1CO1 (stereo not given), the Potency is reported as > 92 µM. With O=C1C2CC=CCC2C(=O)N1SC(Cl)(Cl)Cl (stereo not given) the Potency was 54.5 µM (active) and 21.4 µM (active). In the case of ClC=C(Cl)Cl, the Potency is reported as > 92 µM.

Assay: Cell Viability - Jurkat (AID 426;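 active means dose-dependent loss of cell ATP signal giving a full or clear fitted curve, ranked by lower potency value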;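 further: cells exposed to compound for 40 hours at 37 °C before ATP read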)
Conditions: qHTS
Summary of the method: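 Cytotoxicity taken as drop in cellular ATP (CellTiter-Glo luminescence, 20 min room temperature) after 40 hr, 37C treatment of 5000 Jurkat Clone E6-1 cells per well; concentration-response fitted with Hill equation for AC50.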
In the case of O=Cc1ccco1, the Potency is reported as > 92 µM. In the case of O=C(O)C(Cl)(Cl)Cl, the Potency is reported as > 92 µM. For CCCCCl, the Potency was > 92 µM. With [O]=[Cr](=[O])([OH])[O][Cr](=[O])(=[O])[OH] the Potency was 1.88 µM (active) and 3.05 µM (active) and 549 nM (active). For S=C=S, the Potency was > 92 µM. In the case of CCOC(=O)c1ccccc1C(=O)OCC, the Potency is reported as > 92 µM. In the case of O=C1CCO1, the Potency is reported as > 92 µM. For O=[N+]([O-])c1ccccc1, the Potency was > 92 µM. In the case of CC(C)CCON=O, the Potency is reported as > 92 µM. For Clc1ccccc1Cl, the Potency was > 92 µM. In the case of C[C@H]1CC[C@@H]2[C@@H](C)[C@H]3[C@H](C[C@H]4[C@@H]5CC=C6CC(O[C@@H]7O[C@H](CO)[C@H](O)[C@H](O[C@@H]8O[C@H](CO)[C@@H](O)[C@H](O)[C@H]8O)[C@H]7O[C@H]7O[C@@H](C)[C@H](O)[C@@H](O)[C@H]7O)CC[C@]6(C)[C@H]5CC[C@]34C)N2C1 (stereo not given in full), the Potency is reported as 32.5 µM (active). With COc1ccc2c(c1OC)C(=O)OC2C1c2cc3c(cc2CCN1C)OCO3 (stereo not given) the Potency was > 92 µM. For [Cl-].[Cl-].[Hg+2], the Potency was 25.3 µM (active). In the case of O=CC=O, the Potency is reported as > 92 µM. In the case of ClC(Cl)(Cl)Cl, the Potency is reported as > 92 µM. For C[C@]12CCC(=O)C[C@@H]1CC[C@@H]1[C@@H]2CC[C@]2(C)[C@@H](O)CC[C@@H]12, the Potency was > 92 µM. For C=CCN=C=S, the Potency was > 92 µM. With CC(C)Nc1ccc(Nc2ccccc2)cc1 the Potency was 22.8 µM (active). In the case of [O]=[Cd], the Potency is reported as > 92 µM. With O=[N+]([O-])c1ccc(F)c([N+](=O)[O-])c1 the Potency was 8.96 µM (active). In the case of C[C@H]1CCC[C@H](O)CCCCCc2cc(O)cc(O)c2C(=O)O1, the Potency is reported as > 92 µM. For COC1=CC(=O)O[C@@H](/C=C/c2ccccc2)C1, the Potency was > 92 µM. For ClCC1CO1 (stereo not given), the Potency was > 92 µM. In the case of O=C1C2CC=CCC2C(=O)N1SC(Cl)(Cl)Cl (stereo not given), the Potency is reported as 4.24 µM (active) and 4.76 µM (active). With ClC=C(Cl)Cl the Potency was > 92 µM.

Assay: Cell Viability - Hek293 (AID 427;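 active means compounds whose dose-response curve shows a full or clear partial loss of cell viability, called from curve shape rather than a numeric limit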;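 further: cells exposed to compound for 40 hours at 37 °C before reading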)
Conditions: qHTS
Summary of the method: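 qHTS, human embryonic kidney (adenovirus-transformed) cells; 40 hr cpd, 37 °C; CellTiter-Glo ATP luminescence. Norm: DMSO = 0, 100 uM tamoxifen = 100% inhibition. Hill-fit AC50.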
In the case of O=Cc1ccco1, the Potency is reported as > 92 µM. For O=C(O)C(Cl)(Cl)Cl, the Potency was > 92 µM. For CCCCCl, the Potency was > 92 µM. With [O]=[Cr](=[O])([OH])[O][Cr](=[O])(=[O])[OH] the Potency was 30.9 µM (active) and 31.8 µM (active) and 19.2 µM (active). In the case of S=C=S, the Potency is reported as > 92 µM. In the case of CCOC(=O)c1ccccc1C(=O)OCC, the Potency is reported as > 92 µM. For O=C1CCO1, the Potency was > 92 µM. With O=[N+]([O-])c1ccccc1 the Potency was > 92 µM. With CC(C)CCON=O the Potency was > 92 µM. For Clc1ccccc1Cl, the Potency was > 92 µM. In the case of C[C@H]1CC[C@@H]2[C@@H](C)[C@H]3[C@H](C[C@H]4[C@@H]5CC=C6CC(O[C@@H]7O[C@H](CO)[C@H](O)[C@H](O[C@@H]8O[C@H](CO)[C@@H](O)[C@H](O)[C@H]8O)[C@H]7O[C@H]7O[C@@H](C)[C@H](O)[C@@H](O)[C@H]7O)CC[C@]6(C)[C@H]5CC[C@]34C)N2C1 (stereo not given in full), the Potency is reported as 39.3 µM (active). With Oc1cc(Cl)c(Cl)cc1Cl the Potency was > 92 µM. With COc1ccc2c(c1OC)C(=O)OC2C1c2cc3c(cc2CCN1C)OCO3 (stereo not given) the Potency was > 92 µM. In the case of [Cl-].[Cl-].[Hg+2], the Potency is reported as 19.4 µM (active). For O=CC=O, the Potency was > 92 µM. With ClC(Cl)(Cl)Cl the Potency was > 92 µM. With C=CCN=C=S the Potency was > 92 µM. For [O]=[Cd], the Potency was > 92 µM. With COC1=CC(=O)O[C@@H](/C=C/c2ccccc2)C1 the Potency was > 92 µM. In the case of CCCCCCCCOC(=O)c1ccccc1C(=O)OCCCCCCCC, the Potency is reported as > 92 µM. In the case of ClCC1CO1 (stereo not given), the Potency is reported as > 92 µM. With O=C1C2CC=CCC2C(=O)N1SC(Cl)(Cl)Cl (stereo not given) the Potency was 26.5 µM (active) and 26.9 µM (active). For ClC=C(Cl)Cl, the Potency was > 92 µM.
